Screens from PubChem BioAssay.
NSD2 inh: NSD2 histone methyltransferase inhibitors, primary screen, biochemical, AlphaScreen, single concentration, set 2; Histone-lysine N-methyltransferase NSD2 (Homo sapiens), O96028; NSD2 peptide methylation, 120 min; inhibition, % at 12.5 µM; 310,000 compounds, 0.54% hits; AID 743445, 2014; in the data active = inhibition above about 50%
Target sequence (O96028 whole entry, looked up): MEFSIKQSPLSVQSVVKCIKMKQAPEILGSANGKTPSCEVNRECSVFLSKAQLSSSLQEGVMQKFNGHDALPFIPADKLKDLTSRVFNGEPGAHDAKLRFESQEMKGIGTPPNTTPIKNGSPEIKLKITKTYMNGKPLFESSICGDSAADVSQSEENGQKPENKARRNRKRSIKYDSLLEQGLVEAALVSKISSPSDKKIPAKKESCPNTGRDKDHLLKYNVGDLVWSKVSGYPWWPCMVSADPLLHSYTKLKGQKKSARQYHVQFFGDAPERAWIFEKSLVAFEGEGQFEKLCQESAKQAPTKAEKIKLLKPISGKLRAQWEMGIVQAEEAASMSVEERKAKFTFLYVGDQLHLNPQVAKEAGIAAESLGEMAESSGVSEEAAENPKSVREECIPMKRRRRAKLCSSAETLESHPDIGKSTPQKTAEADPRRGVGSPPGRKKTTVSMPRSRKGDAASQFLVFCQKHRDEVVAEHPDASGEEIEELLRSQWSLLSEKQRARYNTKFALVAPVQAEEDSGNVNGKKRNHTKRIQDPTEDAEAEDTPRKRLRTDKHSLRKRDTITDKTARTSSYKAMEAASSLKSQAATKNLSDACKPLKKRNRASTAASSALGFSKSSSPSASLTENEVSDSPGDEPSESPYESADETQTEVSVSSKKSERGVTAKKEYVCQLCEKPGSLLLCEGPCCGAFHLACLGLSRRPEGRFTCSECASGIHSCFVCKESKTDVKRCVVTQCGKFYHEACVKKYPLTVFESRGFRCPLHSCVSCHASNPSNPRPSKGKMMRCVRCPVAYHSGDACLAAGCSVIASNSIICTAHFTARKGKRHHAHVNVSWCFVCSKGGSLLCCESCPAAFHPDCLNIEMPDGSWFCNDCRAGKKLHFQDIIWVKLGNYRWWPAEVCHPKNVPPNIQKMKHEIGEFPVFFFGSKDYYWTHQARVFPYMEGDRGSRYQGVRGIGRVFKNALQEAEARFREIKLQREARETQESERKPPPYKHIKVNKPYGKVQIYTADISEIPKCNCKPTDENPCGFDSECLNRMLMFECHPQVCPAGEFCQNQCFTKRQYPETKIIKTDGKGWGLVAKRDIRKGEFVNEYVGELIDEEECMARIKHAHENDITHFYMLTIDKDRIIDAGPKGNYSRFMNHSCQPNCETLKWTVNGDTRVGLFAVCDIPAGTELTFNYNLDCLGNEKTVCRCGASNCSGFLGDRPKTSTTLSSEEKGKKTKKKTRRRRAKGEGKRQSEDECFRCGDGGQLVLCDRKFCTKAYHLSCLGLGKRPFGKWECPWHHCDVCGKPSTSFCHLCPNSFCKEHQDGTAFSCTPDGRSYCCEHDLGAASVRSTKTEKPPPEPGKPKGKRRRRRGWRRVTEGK
HIV Env fusion: inhibitors of HIV-1 Env-driven cell-cell fusion, primary screen, HeLa-JRFL effector, CEM21 target cells, luciferase; AID 651610, 2012; inhibition, % at 12.3 µM; 360,000 compounds, 1.1% hits;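 active = mean replicate inhibition score of at least 50 and every replicate individually at or above 50; inconclusive = only one of the two criteria met; inactive = mean below 50 and not all replicates reaching 50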;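 note: 0% = plate neutral controls and 100% = maraviroc near 300 nM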
GSIS activator: GLuc luminescence reporter in INS-1E cells, primary screen for activators of glucose-dependent secretion of insulin | INS-1E GLuc reporter insulin secretion, 2-3 h | activation, % at 16.6 µM | 370,000 compounds, 0.61% hits;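 active = lowest replicate activation of at least 40%, so every replicate reaches that level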;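 note: 0% = median of neutral control wells and 100% = median of IBMX positive control wells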
AF4-AF9 inh: inhibitors of AF4 peptide binding to AF9, primary screen, biochemical, AlphaScreen, biotin-AF4 peptide, FLAG-AF9, single point; 350,000 compounds, 0.47% hits; inhibition, % at 10 µM; Protein AF-9 (Homo sapiens), P42568;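 active = every replicate reaching a set inhibition limit, whatever the replicate mean, cut at about 25% in these data; inconclusive = mean inhibition reaches that limit but some replicates miss it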;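 note: 0% = plate neutral control median and 100% = total signal loss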
PGC1a acetyl inh: inhibitors of PGC1a acetylation signal, primary screen, cell-based, U2OS, AlphaScreen, inhibitor mode; AlphaScreen anti-acetyl-lysine; with virally co-expressed GCN5 acetyltransferase; inhibition, % at 15.6 µM; 350,000 compounds, 0.17% hits; AID 651687, 2012;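 active = every replicate shows inhibition of at least 40%; inconclusive = mean inhibition at least 40% but some replicate below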;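 note: 0% = neutral control wells and 100% = positive control wells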
The depositor's hits bear a star; ? = inconclusive; . = no result given; + = active, no number; [ ] = dose if it differs, or a comment. An excerpt weighted towards active compounds, which were near 2.1% of everything screened.

SMILES	NSD2 inh	HIV Env fusion	GSIS activator	AF4-AF9 inh	PGC1a acetyl inh
COc1cccc2c1C(=O)c1c(O)c3c(c(O)c1C2=O)CC(O)(C(C)=NO)CC3OC1CC(N)C(O)C(C)O1 (configuration not stated)	28	-346	-10	?	-16
CC(C)CN1Cc2ccccc2-n2nncc2C1	.	-13	20	-3	-8
O=C(CSC1c2ccccc2-c2ccccc21)N/N=C/c1ccc(C(=O)O)cc1	1	-37	-7	2	.
CC1OC(OC2C=C3CCC4C(CCC5(C)C(c6ccc(=O)oc6)CCC45O)C3(C)CC2)C(O)C(OC2OC(CO)C(O)C(O)C2O)C1O (configuration not stated)	0	63*	-3	-2	32
CC1(CCO)CC(C)(CCc2ccccc2)OO1 (configuration not stated)	.	-22[16.7 µM]	.	-20	-43
COc1ccc(C[C@H]2NC[C@H](O)[C@H]2OC(C)=O)cc1	.	0	.	-4	90*
CCN1CCN(c2ccc(NC(C)=O)cc2Cl)CC1	7	3	6	-2	.
CCCCN=C[C@]12CCC(O)CC1(O)CCC1[C@@H]2CC[C@]2(C)[C@H](C3C=CC(=O)O3)CCC12O (some centres not stated)	1	82*	2	0	.
CC(C)Oc1cccc(NC(=O)c2cccn(Cc3ccc4c(c3)OC(F)(F)O4)c2=O)c1	-2	43	.	.	17
O=C1NC2C(=CC(O)C(O)C2O)c2cc3c(cc21)OCO3 (configuration not stated)	.	100*	-19	-1	85*
O=C(CCn1nc(-c2ccc(Cl)cc2)ccc1=O)N1CCC2(CC1)OCCO2	0	1	-6	1	4
CC(=O)OCC12CC(OC(=O)CC(C)C)C(C)=CC1OC1C(O)C(OC(C)=O)C2(C)C12CO2 (configuration not stated)	-1	67*	-14	0	74*
COC(=O)C1=C(C(=O)OC)C2OC1c1cc3ccccc3cc12	-4	23	118*	0	.
Cc1ccccc1CCNCc1ccc(Br)cc1	5	-3	6	-2	-2
COc1ccc(CCN(C)Cc2ccncc2)cc1OC	3	.	7	-14	6
CN1CC(C(=O)c2ccc(Cl)cc2)C(c2ccc(N(C)C)cc2)C1 (configuration not stated)	36	5	7	40*	6
CP(=O)(O)CCCN	-2	7	.	.	-9
CN1C(=O)NC(=O)/C(=C/c2ccc([N+](=O)[O-])s2)C1=O	37	0	.	0	-5
N=C1c2ccccc2CN1c1ccc(F)c([N+](=O)[O-])c1	2	-2	67*	0	6
CCc1ccc(CNCCc2c[nH]c3ccccc23)cc1	13	78*	-15	18	16
C#CCOc1ccc2c(c1)c(C(C)=O)c(C)n2Cc1ccccc1	-3	16	-13	2	-35
CC(=O)O[C@@H]1CC[C@]2(C)C3CC[C@@]4(C)C(C[C@@H](O)[C@@H]4O)C3[C@@H](OC(C)=O)C[C@H]2C1 (some centres not stated)	2	7	.	-2	5
O=C(c1cc(F)ccc1F)C1CCCN(Cc2cc(Cl)ccc2O)C1 (configuration not stated)	-3	9	.	0	-1
CN1C(=O)NC(=O)/C(=C\c2ccc([N+](=O)[O-])o2)C1=O	+	.	.	.	-6
COc1ccc(-n2c(C)cc(C(=O)C[N+]34CCN(CC3)CC4)c2C)cc1	1	2	8	6	6
SMILES	NSD2 inh	HIV Env fusion	GSIS activator	AF4-AF9 inh	PGC1a acetyl inh
CC(=O)[C@H]1CCC2C3CC[C@H]4C[C@@H](O)CC[C@]4(C)C3CC[C@@]21C (some centres not stated)	-3	0	18	-3	3
C/C=C/c1ccc(C2[C@@H]3CN(Cc4cocn4)C[C@H]2N3)cc1 (some centres not stated)	.	.	17	29*	13
O=C(C1CC1)N1C[C@@H]2N[C@H](C1)C2c1ccc(-c2cncnc2)cc1 (some centres not stated)	.	.	10	.	9
Cc1ccc(OP2(=O)Nc3cc(C)c(C)cc3S2)cc1 (configuration not stated)	2	-40	.	9	-2
O=C(Nc1ccc(C(F)(F)F)cc1)c1cccn(Cc2ccc3c(c2)OC(F)(F)O3)c1=O	2	106*	.	.	.
O=[N+]([O-])c1ccc(N2CCCCCC2)c2nonc12	0	34	-14	5	.
CC1CN(C)C(C)(C)CC1(O)c1ccccc1 (configuration not stated)	0	.	8	4	.
COc1ccc(OC(=O)N(C)C[C@@H]2OCc3ccccc3-c3c(n(C)c4ccccc34)C(=O)N([C@H](C)CO)C[C@@H]2C)cc1	.	69*	-23	4	-3
COc1ccc(OC(=O)N(C)C[C@H]2OCc3ccccc3-c3c(n(C)c4ccccc34)C(=O)N([C@H](C)CO)C[C@H]2C)cc1	.	.	-22	6	-173
CCC(C)OC(=O)c1c(N)n(Cc2cccs2)c2nc3ccccc3nc12 (configuration not stated)	-3	61*	.	.	0
CCOc1ccccc1N=C1SCCCN1C	-2	-21	-3	.	97*
O=[N+]([O-])c1ccc(N2CCOCC2)c2cccnc12	-2	7	75*	0	.
c1ccc(N2[C@@H]3CC[C@H]2c2ccncc2C3)cc1	0	10	48*	.	.
Cn1c(O)c(/C=N/N2CCOCC2)c(=O)n(-c2ccccc2)c1=S	-3	-1	.	-1	6
CC12CCC3C(CCC4(O)CC(O)CCC34C=NO)C1(O)CCC2C1=COC(=O)C1 (configuration not stated)	-1	105*	.	-1	34
C[C@H]1O[C@@H](OC2CC[C@]3(C=O)[C@H]4CC[C@]5(C)[C@@H](C6=CC(=O)OC6)CC[C@]5(O)[C@@H]4CC[C@]3(O)C2)CC2OC(C)(C)OC21 (some centres not stated)	.	82*	1	3	.
CC(C)(C)N(NC(=O)c1ccccc1)C(=O)c1ccccc1	-1	24	.	.	7
O=[N+]([O-])c1ccc(N2CCOCC2)c2c1no[n+]2[O-]	3	-229	.	6	84*
C[C@]12CCC3C(CCC4=CC(O)CC[C@@]43/C=N/O)C1(O)CCC2C1=CC(=O)OC1 (some centres not stated)	-1	93*	-3	3	.
